PLK1 PBD inh – qHTS for Inhibitors of PLK1-PDB (polo-like kinase 1 - polo-box domain): Primary Screen; Serine/threonine-protein kinase PLK1 (Homo sapiens), P53350; Plk1 PBD binding of FITC phosphopeptide, fluorescence polarization; Potency, µM, for the others: max response, negative = inhibition, hits mostly inhibitors; 360,000 compounds, 2.8% hits; AID 720504, 2013; also: potency is read from the fitted curve at half-maximal effect; series mostly up to about 57 µM; nearly all actives have a fitted effect of over 65% in size
VDR inhibitor – Inhibitors of the vitamin D receptor (VDR): qHTS; VDR-SRC2-3 peptide fluorescence polarization, 2 h; Potency, µM, without a hit: max response, negative = inhibition, hits mostly inhibitors; 400,000 compounds, 0.93% hits; also: potency is read from the fitted curve at half-maximal effect
Target sequence (P11473 whole entry, looked up): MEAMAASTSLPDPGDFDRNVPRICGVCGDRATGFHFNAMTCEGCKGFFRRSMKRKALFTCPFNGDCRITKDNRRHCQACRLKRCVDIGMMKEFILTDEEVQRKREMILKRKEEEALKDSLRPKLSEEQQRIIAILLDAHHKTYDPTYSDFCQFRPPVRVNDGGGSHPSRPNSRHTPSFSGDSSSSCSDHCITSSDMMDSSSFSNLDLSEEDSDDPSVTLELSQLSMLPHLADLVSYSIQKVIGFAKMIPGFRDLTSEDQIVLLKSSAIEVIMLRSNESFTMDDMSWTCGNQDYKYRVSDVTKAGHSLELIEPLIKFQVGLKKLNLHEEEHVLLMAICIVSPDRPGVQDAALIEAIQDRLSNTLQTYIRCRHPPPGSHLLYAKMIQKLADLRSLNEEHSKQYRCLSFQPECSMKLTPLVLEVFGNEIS
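Compounds are added to VDR with labelled SRC2-3 coactivator peptide and held 2 h at room temperature. Inhibition of the VDR–peptide interaction is then read as a change in fluorescence polarization.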
CCT chaperon mod – High-Throughput Screening for Modulators of Cytosolic Chaperonin Activity | purified chaperonin ATPase assay, HTRF ADP detection, 30 min | activity change, % (test concentration not listed), hits read low | 360,000 compounds, 0.3% hits; in the data active = activity change below about -30%
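We incubate TRiC, 40 or 20 nM final, with library compounds at 76 uM and 10 uM ATP for 30 min at 37 °C. ADP formed is detected with Transcreener HTRF reagents after 30 min at room temperature.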
G9a block – qHTS Assay for Inhibitors of Histone Lysine Methyltransferase G9a | G9a H3K9 monomethylation, AlphaScreen, 2 h | 350,000 compounds, 8.8% hits | Potency, µM (titrated, usually from 102 µM), without a hit: at the highest dose activity, negative = inhibition, actives largely listed as inhibitors | AID 504332, 2011; also: potency is read from the fitted curve at half-maximal effect; nearly all actives have a fitted effect of over 75% in size
Target sequence (Q96KQ7 913-1193 limits assumed): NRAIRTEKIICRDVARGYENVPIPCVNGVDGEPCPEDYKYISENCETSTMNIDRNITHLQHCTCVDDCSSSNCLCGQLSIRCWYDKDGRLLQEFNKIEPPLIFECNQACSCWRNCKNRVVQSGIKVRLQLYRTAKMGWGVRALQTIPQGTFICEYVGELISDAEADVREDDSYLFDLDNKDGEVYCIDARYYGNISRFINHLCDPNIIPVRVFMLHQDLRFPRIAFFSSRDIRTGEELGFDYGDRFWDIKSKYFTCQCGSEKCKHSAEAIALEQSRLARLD
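Signal arises when biotinylated H3K9 peptide, once monomethylated, bridges streptavidin donor and antibody-captured acceptor beads. Enzyme at 20 nM was preincubated 15 min with test compounds; peptide 500 nM and SAM 20 uM then reacted for 2 h.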
MmCpn inh – Inhibitors of TCP-1 ring complex (TRiC) of Methanococcus maripaludis (MmCpn): qHTS. Chaperonin Mm-Cpn (Methanococcus maripaludis). purified Mm-Cpn ATPase, ADP Transcreener TR-FRET. Potency, µM (titrated, usually from 76.9 µM), without a hit: top-dose activity, negative = inhibition, most hits filed as inhibitors. 330,000 compounds, 0.031% hits; also: potency is read from the fitted curve at half-maximal effect; nearly all actives have a fitted effect of over 80% in size
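25 nM Mm-CPN + cpd, 10 min 37°C; + 10 uM ATP, 30 min 37°C; buffer 30 mM Tris pH 7.4, 100 mM KCl, 5 mM MgCl2, 1 mM DTT; Transcreener ADP HTRF detection 30 min RT.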
Sfp inh – qHTS Assay for Inhibitors of Bacillus subtilis Sfp phosphopantetheinyl transferase (PPTase). Biochemical Sfp PPTase activity, qHTS. 4'-phosphopantetheinyl transferase ffp (Bacillus subtilis), Q9F4F7. Potency, µM, inactives show largest response in the series, negative = inhibition, hits mostly inhibitors. AID 1490, 2009. 310,000 compounds, 3.5% hits;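 also: the enzyme is Sfp with the accession as filed and its product quenches rhodamine fluorescence; potency is read from the fitted curve at half-maximal effect; 0% = enzyme reaction without inhibitor and -100% = no enzyme wells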
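Sfp 15 nM + cpd, 15 min RT; start w/ rhodamine-CoA 5 uM, BHQ-2-YbbR 12.5 uM (final); 50 mM Hepes pH 7.6, 10 mM MgCl2, 0.01% NP-40, 0.01% BSA; read 525/598 nm at 0 and 30 min.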
* = called active by the depositor; u = inconclusive; x = no result shown; ! = a repeat was not active; [ ] = remark or other dose. An excerpt weighted towards active compounds, which were near 10% of everything screened. Unless noted, calls follow the shape of the dose curve; as a rule, active = well fitted curve in the direction sought with a large enough effect; inconclusive = small, poorly fitted or top-dose-only effect, or another doubt; inactive = no such curve, though single readings can be large; an effect the other way counts as inactive or inconclusive. Unless noted, % is scaled to controls: 0 for no effect and ±100 for the full control effect.

SMILES	PLK1 PBD inh	VDR inhibitor	CCT chaperon mod	G9a block	MmCpn inh	Sfp inh
COc1cccc(N2C(=O)CC(Nc3ccc(N4CCOCC4)cc3)C2=O)c1 (stereo unspecified)	-11%	-19%	-3	0%[59 µM]	-4%	u
COc1cc2c(cc1OC)C(COc1ccccc1OC)N(C(=O)c1ccc(S(=O)(=O)N3CCCC3)cc1)CC2 (stereo unspecified)	x	2%	x	-19%[59 µM]	x	x
CCCCOc1ccc(CC(=O)NO)cc1	-4%	-9%	-1	28µM*!	2%	-2%
COc1ccc2c(CNC3CCC(C)CC3)c(C(=O)O)n(Cc3ccc(F)cc3)c2c1 (stereo unspecified)	x	-3%	x	-9%[59 µM]	x	x
NC(=O)C1(N2CCCCC2)CCN(C(=O)Nc2ccc(F)cc2)CC1	x	23%	x	2%[59 µM]	x	x
CCOc1ccc2nc(NC(=O)c3ccco3)sc2c1	-2%	2%	0	x	1%	6%
COC(=O)c1scc(-c2ccc(C)cc2)c1S(=O)(=O)N1CCN(c2ccccc2)CC1	x	1%	x	-42%[59 µM]	x	x
Cc1nn(CC(=O)Nc2cccc(C(F)(F)F)c2)c(=O)c2nn(-c3ccccc3)c(C)c12	x	13%	x	u	x	x
NCCCC[C@H]1NC(=O)[C@H](CCC(=O)O)NC(=O)c2cc([N+](=O)[O-])cc(I)c2OCC[C@@H](C(N)=O)NC1=O	7.5µM*	u	0	25µM*	0%	5%
CCCCCNC(=O)c1ccc(NS(=O)(=O)c2ccc3[nH]c(=O)[nH]c3c2)cc1	-10%	-24%	-2	32µM*	-7%	-3%
O=C(NC(=S)Nc1ccccc1[N+](=O)[O-])c1cncc(Br)c1	u	-12%	-2	45µM*	3%	7%
O=C(Nc1ccc(-c2csc(-c3ccccc3)n2)cc1)c1ccccc1	-6%	13%	0	27%[0.501 µM]	-4%	6%
CO[C@@H]1COC(=O)C/C=C\[C@H](C)[C@H](OC)COC(=O)[C@H](C)NC(=O)C/C=C\[C@H]1C	x	x	x	x	x	13%
CCn1cc([N+](=O)[O-])c(C(=O)N2N=C(c3ccc(O)c(OC)c3)CC2c2ccccc2O)n1 (stereo unspecified)	-13%	-15%	-1	40µM*	2%	8%
C=C(C)CNC(=S)N/N=C(\C)c1ccc(-n2ccnc2)cc1	-6%	-19%	0	25%[59 µM]	0%	6%
COc1ccc2c(c1)c1nnc(SC)nc1n2Cc1ccccc1	x	4%	x	x	x	x
Cc1oc(-c2cccc3ccccc23)nc1CN1CCN(c2ncnc3ccccc23)CC1	5%	-6%	1	45µM*	-1%	-28%
COc1ccc(NC(=S)NCCc2c(C)[nH]c3ccc(OC)cc23)cc1	2%	-3%	1	50µM*	2%	6%
CCOC(=O)C(=CNc1ccc(N2CCCCC2)c(S(=O)(=O)Nc2ccccc2OC)c1)C(=O)OCC	11µM*	u	-1	x	x	x
CC(C)CN(C(=O)CN(C)C(=O)c1ccco1)c1c(N)n(CC(C)C)c(=O)[nH]c1=O	-3%	4%	-1	50µM*	-14%	x
CCOC(=O)c1cnc(SCC(=O)OC)nc1N	-2%	1%	1	53%[0.501 µM]	1%	-3%
COc1ccc(CN2CCCCCC2)c(C)c1C	-7%	4%	-2	8.9µM*	0%	-13%
COc1ccc(Nc2nc3ccccc3nc2NS(=O)(=O)c2ccc(NC(C)=O)cc2)cc1	u	4%	0	-33%	2%	13%
COc1cccc(/C=N/Nc2nc3ccccc3[nH]2)c1O	3%	-9%	1	x	2%	-9%
O=C(CCCCCn1c(=O)c2sccc2n(CC(=O)Nc2cc(C(F)(F)F)ccc2Cl)c1=O)NCc1ccccc1Cl	x	0%	x	-24%[59 µM]	x	x
SMILES	PLK1 PBD inh	VDR inhibitor	CCT chaperon mod	G9a block	MmCpn inh	Sfp inh
CN1CC(O)C2=CC(=O)C(=O)C=C21 (stereo unspecified)	x	11µM*	x	u	x	5.6µM*
CC(C)Oc1cccc(-c2cc(C(=O)NC(=S)N(C)c3ccccc3C(=O)O)c3ccccc3n2)c1	u	-22%	-3	22µM*	-1%	-51%
CCCCNC(=O)c1ccc(NS(=O)(=O)c2ccc3[nH]c(=O)[nH]c3c2)cc1	8%	9%	-1	71µM*	2%	-10%
Cc1cccc2nc(CSCc3ccco3)cn12	u	-2%	-4	45µM*	-2%	32µM*
CSC1=C(C#N)C2(CCCC2)C(C#N)=C(N)N1	x	x	x	u	-1%	0%
Cc1cccc(N(C)c2cc(C)nc3nc(C)nn23)c1	30µM*	-15%	0	u	4%	8%
CN1CCN(S(=O)(=O)c2cccc(C(=O)Nc3sc4c(c3C(N)=O)CCCC4)c2)CC1	-10%	4%	-1	u	-4%	56µM*
C=C1CCC[C@]2(C)C[C@H]3OC(=O)C(CNCCN(C)C)[C@H]3CC12 (stereo partly specified)	-5%	-7%	1	0%[12.7 µM]	-1%	-5%
O=C(NC(=S)N1CCCCCC1)C1CC1	-24%	-10%	-2	28µM*	-1%	-26%
CN(c1ccc(F)cc1)S(=O)(=O)c1ccc2[nH]cc(C(=O)O)c(=O)c2c1	-9%	-19%	1	u	0%	19%
CCc1ccc(C(=O)NNc2ccc(F)cc2)cc1	-12%	-23%	1	x	6%	-4%
COc1ccc(OCC(=O)Nc2nc3c(s2)CCCC3)cc1	-20%	-7%	0	50µM*	4%	3%
O=C1NC(=O)/C(=C/c2cccc3ccccc23)S1	27µM*	6%	1	-10%	0%	10%
CCSc1nnc(CNC(=O)C23CC4CC(CC(C4)C2)C3)n1Cc1ccccc1	-15%	-18%	-2	32µM*	-1%	-4%
CC1=NN(c2ccccc2)C(=O)/C1=C/c1ccc(-c2ccc(C)c(C(=O)O)c2)o1	4.7µM*	u	-4	x	x	x
Cc1cc(C)nc(CCNC(=O)C2CCC(=O)N(Cc3ccccc3F)C2)n1 (stereo unspecified)	-1%	1%	1	x	u	12%
